Data published in PubChem BioAssay (NCATS).
Records with an inconclusive call do not appear. Values without a mark were called inactive. Calls of active or inactive are those of the source. The call rests on the fitted dose curve; in most records, active means well fitted inhibition curve with a large enough effect; inconclusive means small, poorly fitted or top-dose-only effect; inactive means flat fitted curve, though single readings scatter.

What was measured:
Assay in all cases: Cytotoxic Profiling of Annotated Libraries Using Quantitative High-Throughput Screening (AID 1296008); further: nearly all actives have a fitted effect of over 60% in size
Settings in all cases: Five cell lines viability, CellTiter-Glo ATP luminescence, 48-72 h; max response: hits give low values
HaCat = system: HaCat
Summary of the method: (§1)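 Compounds were pin-transferred onto cells and incubated 48 or 72 hr at 37 degree Celsius, 95% humidity. CellTiter-Glo was added, plates sat 10 min at room temperature, then ATP-coupled luminescence was imaged as the viability read-out.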

KB-3-1 = system: KB-3-1
Summary of the method: as §1

NIH3T3 = system: NIH3T3
Summary of the method: as §1
On the % scale 0 is the no-effect control and ±100 the full control effect; potency means the concentration at half of the fitted maximal effect.

SMILES	max response (HaCat)	max response (KB-3-1)	max response (NIH3T3)	Potency (KB-3-1)	Potency (NIH3T3)	outcome (KB-3-1)
CC(C)(C)CCN1C[C@@H]2C(CNC(=O)c3cc(Cl)cc(Cl)c3)[C@@H]2C1 (some centres not stated)	-17.8%	-5.02%	-2.97%			
COc1cc(O)c([C@@H](CC(=O)N2CC(C)CC(C)C2)c2ccc3c(c2)OCO3)c(OC)c1 (some centres not stated)	-11.1%	-2.57%	-1.6%			
COc1cc2c(cc1OC)[C@@H]1[C@H](O)[C@@H](OC)C=C3CCN(C2)[C@H]31	-24.8%			7.18 µM (active)	3.6 µM (active)	
C/C=C/c1cc(OC)c2c(c1)[C@@H](C)[C@@H](c1ccc(O)c(OC)c1)O2	-83.1%	-24.2%	-61.9%			
C/C1=C\CC[C@]2(C)O[C@@H]2[C@H](O)[C@H](C(C)C)[C@H](OC(=O)/C=C/c2ccccc2)C1	-5.06%	-3.73%	2.07%			
CCc1cc(CN2CC(C(=O)O)C2)sc1-c1noc(-c2ccc(Oc3ccccc3)cc2)n1	-26.8%	-20.8%	-43%			
C=C1C(OC(C)=O)CCC2(C)CC3(OC)OC(=O)C(C)=C3CC12 (configuration not stated)	-0.749%	7.17%	0.22%			
C=C[C@@]12COC(=O)C(=C)C1[C@@H](O)[C@H](C(=C)C(=O)OC)[C@@H](OC(=O)C(=C)CO)C2 (some centres not stated)	-6.28%		-25.8%			inactive
COc1ccc(-c2ccc(-c3cn(C(=O)N4CCCCC4c4ccccc4)nn3)cc2)cc1 (configuration not stated)	-8.43%	-8.19%	1.57%			
